From article PMC11062922 (Nature Chemical Biology, 2023)
Read-outs that look alike come from different tables or passages of the source.

Experiments:
[1] = tested on: AAK1; design: species or system human, MV4-11 + K-562 + COLO205 + SK-N-BE2 + OVCAR-8; conditions: read-out: apparent Kd, compound concentrations: 100 nM and 1000 nM (sheet 'Samples'), n = 1
[2] = tested on: BMP2K; design: species or system human, MV4-11 + K-562 + COLO205 + SK-N-BE2 + OVCAR-8; conditions: read-out: apparent Kd, compound concentrations: 100 nM and 1000 nM (sheet 'Samples'), n = 1
[3] = tested on: CLK1; design: species or system human, MV4-11 + K-562 + COLO205 + SK-N-BE2 + OVCAR-8; conditions: read-out: apparent Kd, compound concentrations: 100 nM and 1000 nM (sheet 'Samples'), n = 1
[4] = tested on: CLK4; design: species or system human, MV4-11 + K-562 + COLO205 + SK-N-BE2 + OVCAR-8; conditions: read-out: apparent Kd, compound concentrations: 100 nM and 1000 nM (sheet 'Samples'), n = 1
[5] = tested on: CSNK2A1;CSNK2A3; design: species or system human, MV4-11 + K-562 + COLO205 + SK-N-BE2 + OVCAR-8; conditions: read-out: apparent Kd, compound concentrations: 100 nM and 1000 nM (sheet 'Samples'), n = 1
[6] = tested on: CSNK2A2; design: species or system human, MV4-11 + K-562 + COLO205 + SK-N-BE2 + OVCAR-8; conditions: read-out: apparent Kd, compound concentrations: 100 nM and 1000 nM (sheet 'Samples'), n = 1
[7] = tested on: FLT4; design: species or system human, MV4-11 + K-562 + COLO205 + SK-N-BE2 + OVCAR-8; conditions: read-out: apparent Kd, compound concentrations: 100 nM and 1000 nM (sheet 'Samples'), n = 1
[8] = tested on: GAK; design: species or system human, MV4-11 + K-562 + COLO205 + SK-N-BE2 + OVCAR-8; conditions: read-out: apparent Kd, compound concentrations: 100 nM and 1000 nM (sheet 'Samples'), n = 1
[9] = tested on: GSK3A; design: species or system human, MV4-11 + K-562 + COLO205 + SK-N-BE2 + OVCAR-8; conditions: read-out: apparent Kd, compound concentrations: 100 nM and 1000 nM (sheet 'Samples'), n = 1
[10] = tested on: GSK3B; design: species or system human, MV4-11 + K-562 + COLO205 + SK-N-BE2 + OVCAR-8; conditions: read-out: apparent Kd, compound concentrations: 100 nM and 1000 nM (sheet 'Samples'), n = 1
[11] = tested on: NUAK1; design: species or system human, MV4-11 + K-562 + COLO205 + SK-N-BE2 + OVCAR-8; conditions: read-out: apparent Kd, compound concentrations: 100 nM and 1000 nM (sheet 'Samples'), n = 1
[12] = tested on: PAK4; design: species or system human, MV4-11 + K-562 + COLO205 + SK-N-BE2 + OVCAR-8; conditions: read-out: apparent Kd, compound concentrations: 100 nM and 1000 nM (sheet 'Samples'), n = 1
[13] = biological target: Q6ZSR9 (human, UniProt Q6ZSR9); design: species or system MV4-11 + K-562 + COLO205 + SK-N-BE2 + OVCAR-8; conditions: read-out: apparent Kd, compound concentrations: 100 nM and 1000 nM (sheet 'Samples'), n = 1
[14] = tested on: RET; design: species or system human, MV4-11 + K-562 + COLO205 + SK-N-BE2 + OVCAR-8; conditions: read-out: apparent Kd, compound concentrations: 100 nM and 1000 nM (sheet 'Samples'), n = 1
[15] = tested on: CDKL5; design: species or system human, MV4-11 + K-562 + COLO205 + SK-N-BE2 + OVCAR-8; conditions: read-out: apparent Kd; compound concentrations: 100 nM and 1000 nM (sheet 'Samples'), CATDS: 8.2845593333633408E-3; n = 1
[16] = tested on: FLT3; design: species or system human, MV4-11 + K-562 + COLO205 + SK-N-BE2 + OVCAR-8; conditions: read-out: apparent Kd; compound concentrations: 100 nM and 1000 nM (sheet 'Samples'), CATDS: 1.0367577324715899E-2; n = 1
[17] = tested on: MELK; design: species or system human, MV4-11 + K-562 + COLO205 + SK-N-BE2 + OVCAR-8; conditions: read-out: apparent Kd; compound concentrations: 100 nM and 1000 nM (sheet 'Samples'), CATDS: 8.0269577096188198E-3; n = 1
[18] = tested on: MYLK3; design: species or system human, MV4-11 + K-562 + COLO205 + SK-N-BE2 + OVCAR-8; conditions: read-out: apparent Kd; compound concentrations: 100 nM and 1000 nM (sheet 'Samples'), CATDS: 6.6633165686717103E-3; n = 1
[19] = tested on: PRKD2; design: species or system human, MV4-11 + K-562 + COLO205 + SK-N-BE2 + OVCAR-8; conditions: read-out: apparent Kd; compound concentrations: 100 nM and 1000 nM (sheet 'Samples'), CATDS: 8.2429468538409798E-3; n = 1

Sequence of Q6ZSR9 (Q6ZSR9 whole entry, looked up): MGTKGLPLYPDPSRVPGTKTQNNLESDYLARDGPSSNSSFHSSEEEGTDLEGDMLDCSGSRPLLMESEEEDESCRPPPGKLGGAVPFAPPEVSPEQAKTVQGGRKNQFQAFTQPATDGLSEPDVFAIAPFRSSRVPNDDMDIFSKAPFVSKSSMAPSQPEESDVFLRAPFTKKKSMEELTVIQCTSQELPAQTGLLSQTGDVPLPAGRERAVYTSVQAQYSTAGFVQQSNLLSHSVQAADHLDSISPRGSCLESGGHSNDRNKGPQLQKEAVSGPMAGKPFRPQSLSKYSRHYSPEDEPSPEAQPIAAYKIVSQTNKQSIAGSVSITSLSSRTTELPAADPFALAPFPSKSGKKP

Cl.Nc1c(C(=O)c2cccc(C#CCN3CCCCC3)c2)cnn1-c1ccc(F)cc1 [RO1154461-001]
potency estimated from few doses ([1]; CATDS: 1.4474046603820999E-2): 0.607 µM
potency estimated from few doses ([2]; CATDS: 1.20459910405703E-2): 1 µM
potency estimated from few doses ([3]; CATDS: 1.5060802907151999E-2): 0.552 µM
potency estimated from few doses ([4]; CATDS: 1.3844573276346099E-2): 0.679 µM
potency estimated from few doses ([5]; CATDS: 1.1541786487004701E-2): 1.14 µM
potency estimated from few doses ([6]; CATDS: 1.10304448511726E-2): 1.33 µM
potency estimated from few doses ([7]; CATDS: 1.33586959494144E-2): 0.746 µM
potency estimated from few doses ([8]; CATDS: 4.3588593109949197E-2): 0.0814 µM
potency estimated from few doses ([9]; CATDS: 3.2177955723616897E-2): 0.129 µM
potency estimated from few doses ([10]; CATDS: 1.7633019943865499E-2): 0.387 µM
potency estimated from few doses ([11]; CATDS: 1.03638923622048E-2): 1.67 µM
potency estimated from few doses ([12]; CATDS: 1.4039072021364001E-2): 0.656 µM
potency estimated from few doses ([13]; CATDS: 1.44791042777868E-2): 0.607 µM
potency estimated from few doses ([14]; CATDS: 1.69120998976478E-2): 0.424 µM

O=C1N=C(NCCc2ccc(Cl)cc2)S/C1=C\c1ccc2ncccc2c1 [RO4498479-000]
potency estimated from few doses ([1]; CATDS: 1.47357709485617E-2): 0.257 µM
potency estimated from few doses ([2]; CATDS: 1.0596911535971001E-2): 0.487 µM
potency estimated from few doses [15]: 0.909 µM
potency estimated from few doses ([3]; CATDS: 2.3801432407155699E-2): 0.123 µM
potency estimated from few doses ([4]; CATDS: 1.10234043350519E-2): 0.447 µM
potency estimated from few doses ([5]; CATDS: 1.63252209283915E-2): 0.216 µM
potency estimated from few doses ([6]; CATDS: 1.5998355653452E-2): 0.224 µM
potency estimated from few doses [16]: 0.511 µM
potency estimated from few doses ([7]; CATDS: 1.0631245795833501E-2): 0.483 µM
potency estimated from few doses ([8]; CATDS: 1.9710228455472299E-2): 0.161 µM
potency estimated from few doses ([9]; CATDS: 2.3758867869594399E-2): 0.123 µM
potency estimated from few doses ([10]; CATDS: 1.7085262625281698E-2): 0.201 µM
potency estimated from few doses [17]: 1 µM
potency estimated from few doses [18]: 2.04 µM
potency estimated from few doses ([11]; CATDS: 8.4437303302316406E-3): 0.86 µM
potency estimated from few doses ([12]; CATDS: 1.2005445098745401E-2): 0.375 µM
potency estimated from few doses [19]: 0.923 µM
potency estimated from few doses ([13]; CATDS: 1.3986845405836199E-2): 0.282 µM
potency estimated from few doses ([14]; CATDS: 1.4080551975431E-2): 0.278 µM

Cc1ccc(Nc2ccnc(Nc3ccc4c(c3)CS(=O)(=O)C4)n2)cc1O.Cl [GW579362A]
potency estimated from few doses ([1]; CATDS: 3.1485270896706399E-2): 1.06 µM
potency estimated from few doses ([2]; CATDS: 2.75119720973705E-2): 1.64 µM
potency estimated from few doses ([5]; CATDS: 3.1042037667094801E-2): 1.1 µM
potency estimated from few doses ([6]; CATDS: 3.7509924473465302E-2): 0.666 µM
potency estimated from few doses ([7]; CATDS: 3.6167271282575603E-2): 0.729 µM
potency estimated from few doses ([14]; CATDS: 5.0599670871917801E-2): 0.349 µM
